Test results published in PMC4336329 (PLoS ONE, 2015).
The whole screen tested about 310,000 compounds, of which about 2,200 (0.71%) showed an effect of 50% or more. Effects have a minus sign here. This is one part of a sample in which strong results are shown more often than they occur.

Target: human ether-à-go-go-related gene (hERG) potassium channel (human, UniProt Q12809)
Experiment: primary screen, population patch clamp on CHO cells stably expressing hERG; higher = less effect of the substance

Sequence of human ether-à-go-go-related gene (hERG) potassium channel (Q12809 whole entry, looked up): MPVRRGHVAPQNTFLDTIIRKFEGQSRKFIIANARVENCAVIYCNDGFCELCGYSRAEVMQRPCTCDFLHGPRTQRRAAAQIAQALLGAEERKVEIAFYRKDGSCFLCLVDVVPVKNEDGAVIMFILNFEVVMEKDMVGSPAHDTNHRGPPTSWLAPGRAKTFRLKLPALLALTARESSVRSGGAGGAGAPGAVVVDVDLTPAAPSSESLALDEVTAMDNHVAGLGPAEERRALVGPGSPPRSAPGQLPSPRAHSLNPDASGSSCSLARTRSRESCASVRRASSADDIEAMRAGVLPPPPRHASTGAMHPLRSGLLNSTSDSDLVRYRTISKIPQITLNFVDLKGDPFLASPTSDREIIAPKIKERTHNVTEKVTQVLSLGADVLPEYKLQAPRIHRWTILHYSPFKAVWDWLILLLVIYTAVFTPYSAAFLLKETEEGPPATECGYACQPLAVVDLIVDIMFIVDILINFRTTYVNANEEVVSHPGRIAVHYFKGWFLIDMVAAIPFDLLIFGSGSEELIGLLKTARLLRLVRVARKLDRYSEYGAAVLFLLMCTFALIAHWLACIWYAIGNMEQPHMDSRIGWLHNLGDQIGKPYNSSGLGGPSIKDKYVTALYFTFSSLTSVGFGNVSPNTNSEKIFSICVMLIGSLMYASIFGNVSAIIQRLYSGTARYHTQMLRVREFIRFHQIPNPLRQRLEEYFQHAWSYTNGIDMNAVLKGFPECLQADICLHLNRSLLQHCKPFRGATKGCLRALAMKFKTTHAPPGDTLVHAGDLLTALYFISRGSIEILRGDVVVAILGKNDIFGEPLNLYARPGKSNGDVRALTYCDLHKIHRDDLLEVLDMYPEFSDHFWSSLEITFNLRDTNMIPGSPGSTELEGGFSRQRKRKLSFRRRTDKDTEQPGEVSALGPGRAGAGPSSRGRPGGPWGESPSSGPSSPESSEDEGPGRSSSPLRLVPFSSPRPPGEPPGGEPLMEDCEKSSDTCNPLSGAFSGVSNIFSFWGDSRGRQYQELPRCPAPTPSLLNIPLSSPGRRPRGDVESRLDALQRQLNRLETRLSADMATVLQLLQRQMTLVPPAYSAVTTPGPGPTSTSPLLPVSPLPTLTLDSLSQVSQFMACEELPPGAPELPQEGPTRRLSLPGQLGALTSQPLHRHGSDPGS

SMILES	hERG current change (%, negative = inhibition) at 1uM [%]
CN(C)c1cccc(/C=C(\C#N)c2ccccc2)c1	14.2
Cc1ccc(SC[C@H](c2ccccc2)N2CCN(CCc3ccccc3)CCC2=O)cc1	-10.2
COCCNc1nc(SCC(=O)N2CCN(c3ccccc3OC)CC2)nc2ccccc12	-92.9
COC(=O)c1ccc2c(c1)C(C)(C)C(/C=C/c1ccccc1O)=[N+]2C.[I-]	-7.78
CCOC(=O)CCc1c(C)c(C#N)c2nc3ccccc3n2c1-n1ccnc1C	-20.4
Cc1ccc(C(=O)NNC(=O)c2n[nH]c(=O)c3ccccc23)cc1C	5.71
O=C(Cn1c(C(=O)N2CCN(C3CCCC3)CC2)cc2sccc21)c1ccccc1	-51
Cc1ccc(-n2ccnc2SCC(=O)N(CC(C)C)C2CCS(=O)(=O)C2)c(C)c1 (stereo not drawn)	-3.07
CCO.CN1CC=C2C(C#N)=C(N)C(C#N)(C#N)[C@H](c3ccoc3)[C@H]2C1	6.1
COc1cc(S(=O)(=O)N2CCN(C(=O)c3ccco3)CC2)ccc1Cl	8.83
Cc1cc(N2CCN(S(=O)(=O)Cc3ccccc3)CC2)n2ncnc2n1	-11.4
NS(=O)(=O)c1cccc(NC(=O)CCCC2CCCCC2)c1	7.26
CCOC(=O)N1CCC(NC(=O)C2CCCN(Cc3nc(-c4cccc(C)c4)oc3C)C2)CC1 (stereo not drawn)	-24.2
CN1CCCN(Cc2nc(-c3cccc(C(F)(F)F)c3)no2)CC1	-15.4
CC(Nc1ccc(F)cc1)=[N+](C)CCNS(=O)(=O)c1ccc(Cl)cc1.[I-]	-45.1
CCN(CC)S(=O)(=O)c1ccc(C)c(NC(=O)CNCCN(C(C)C)C(C)C)c1.O=C(O)C(=O)O	-66.5
C=CCc1ccc(OCC(O)CN2CCN(Cc3ccc(Cl)cc3)CC2)c(OC)c1.Cl (stereo not drawn)	-55.3
Cc1cc(NC(=O)CSc2nc3c(c(=O)n2-c2ccc(Br)cc2)SCC3)no1	6.41
CCOc1ccc(C(=O)N2CCN(Cc3ccccc3)CC2)cc1	-60.3
COc1ccc(C(=O)NC2CC2)cc1OC1CCN(Cc2ccc(F)cc2)CC1	-81.9
COC(=O)c1sccc1NC(=O)Nc1cccc(F)c1	9.69

SMILES	hERG current change (%, negative = inhibition) at 1uM [%]
Cc1ccsc1C(=O)C1CCCN(Cc2cc(F)ccc2-n2cccn2)C1 (stereo not drawn)	-45.5
Cc1ccc(NC(=O)C2C(c3ccccc3)C2(Cl)Cl)c(C)c1 (stereo not drawn)	2.95
Cc1cccn2c(=O)c3cc(C(N)=S)c(=N)n(CCCN4CCOCC4)c3nc12	-90.5
Cc1cccc(CS(=O)(=O)Cc2ccc(C(=O)N3CCC4(CC3)OCCO4)o2)c1	10
Cc1ccc(Nc2nc(N)nc(CN3CCN(Cc4ccc5c(c4)OCO5)CC3)n2)cc1Cl	-34.6
COC(=O)c1ccc(-c2nc(O)c(C)s2)cc1	9.1
C=CCN(CC=C)CCOc1ccccc1[N+](=O)[O-].O=C(O)C(=O)O	1.55
Cn1cc(CN2CCC(n3nccc3NC(=O)c3ccccc3Cl)CC2)cn1	-4.32
COc1cc(OC)cc(C(=O)N2CCN(Cc3ccccc3[N+](=O)[O-])CC2)c1.O=C(O)C(=O)O	-7.12
O=C(OCc1ccc([N+](=O)[O-])cc1)C1CC(=O)N(CCc2ccccc2)C1 (stereo not drawn)	-56.3
COC(=O)c1cc(S(=O)(=O)NCC2CCN(Cc3cccc(F)c3)CC2)c[nH]1	2.87
CC(C)C[C@H](NC(=O)c1nc[nH]c1C(=O)N[C@@H](CC(C)C)C(=O)OCc1ccccc1)C(=O)OCc1ccccc1	9.56
CC(=O)Nc1ccc(NC(=O)CSc2nccn2Cc2ccccc2)cc1	10.5
CC(C)CC(=O)Nc1ccc2oc(-c3cccnc3)nc2c1	15.3
COc1ccc(-c2c[n+]3c(n2-c2ccccc2)SCC3)cc1.[Br-]	-6.21
CCc1ccc(NC(=O)c2nc(S(=O)(=O)Cc3ccccc3)ncc2Cl)cc1	20.7
COc1cccc(CNC(=O)CCC2CCCN(Cc3ccc(OC(F)F)cc3)C2)c1 (stereo not drawn)	-80.1
c1ccc2c(c1)OCCOCCOCCO2	13.2
Cc1ccc(C(=O)N/C(=C\c2cn(C)c3ccccc23)C(=O)NCCCn2ccnc2)cc1	13.5
CCOc1ccc2nc(N3CCC(C(=O)N4CCN(C5CCCCC5)CC4)CC3)sc2c1	-8.64
CCc1ccc(CN2CCC(n3nccc3NC(=O)c3ccccc3)CC2)o1	-6.11

SMILES	hERG current change (%, negative = inhibition) at 1uM [%]
COc1ccc(CCN(C(=O)/C=C/C(=O)O)C2CC(=O)N(c3ccccc3)C2=O)cc1 (stereo not drawn)	8.45
CCc1ccc(CN2CCC(n3nccc3NC(=O)c3cccc(F)c3)CC2)cc1	-78.3
CCc1ccc(-c2nc(CN3CCC(C(=O)NCc4ccc(F)cc4)CC3)c(C)o2)cc1	-12.4
COc1ccccc1N1CCN(CCCCCCOc2ccc(F)cc2)CC1	-7.53
CCOC(=O)c1c(CSc2ccc(C)cc2)n(C)c2cc(Br)c(O)c(CN(C)C)c12.Cl.O	18
CCSc1ccccc1C(=O)N1CCN(c2ccc([N+](=O)[O-])cc2)CC1	-41
COCCSc1nc2c(c(=O)[nH]c(=O)n2C)n1Cc1cccc(C)c1	-5.69
COc1ccc(N2CCN(C(=O)C3CCCN(S(=O)(=O)c4ccc(F)cc4)C3)CC2)cc1 (stereo not drawn)	-7.16
Cc1c(O)ccc2c(CN3CCN(C/C=C/c4ccccc4)CC3)cc(=O)oc12	-36.2
CCc1ccc(-n2nnnc2SCC(=O)Nc2ccc(NC(C)=O)cc2)cc1	20.4
O=C(CNC(=O)/C(=C/c1ccccc1)NC(=O)c1ccc(Br)cc1)OCc1ccccc1	2.24
COc1ccccc1/C=C1\SC(=O)N(CCC(=O)N2CCCCC2CCO)C1=O (stereo not drawn)	14.7
CC(C)=CCN1CCN(Cc2cccn2-c2ccccn2)CC1CCO (stereo not drawn)	-19.9
OCC1(Cc2ccccc2)CCCN(Cc2cnn(-c3ccccc3)c2)C1 (stereo not drawn)	-27.4
COc1ccc2c(c1)c1c(n2C(C)=O)C(OC(C)=O)=NCC1	2.42
CCC(C)(C)n1nnnc1CN1CCC(c2nc3ccc(C)cc3[nH]2)CC1	-25.7
CCOc1ccccc1NC(=O)CSc1nc2ccccc2c(=O)n1CC1CCCO1 (stereo not drawn)	-35.6
CCOc1ccc(CN2CCN(Cc3cnc(N4CCOCC4)s3)CC2CCO)cc1 (stereo not drawn)	-19.2
CC(COc1ccccc1)N1CCC(CO)(CCc2ccccc2)CC1 (stereo not drawn)	-84.8
COc1ccc(OCC(O)CN2CCN(Cc3ccc4c(c3)OCO4)CC2)cc1.Cl (stereo not drawn)	-9.87
CN(C)C(CNC(C(=O)Nc1ccc([N+](=O)[O-])cc1Br)c1ccccc1)c1ccccc1 (stereo not drawn)	11.9

SMILES	hERG current change (%, negative = inhibition) at 1uM [%]
N#Cc1nc(COc2cccc(Cl)c2)oc1NCCN1CCOCC1	-22.3
O=C(/C=C/c1cn(-c2ccccc2)nc1-c1cccc(Cl)c1)N1CCN(c2ccccn2)CC1	11
CCOc1ccc(N(C(=O)c2cnsn2)C(C(=O)NC2CCCCC2)c2ccncc2)cc1 (stereo not drawn)	-52.1
CCc1ccc(-c2nc(CN3CCC(C(=O)NCc4ccco4)CC3)c(C)o2)cc1	-51.1
CCN(CC)CCNC(C(=O)Nc1cc(C(F)(F)F)ccc1Cl)c1ccccc1 (stereo not drawn)	-85.3
Cc1ccc(Cn2c(=N)c(C(=O)NC3CCCCC3)cc3c(=O)n4ccccc4nc32)cc1	-5.62
CCOC(=O)C1CCN(CC(O)COCc2ccc(Cl)cc2)CC1.Cl (stereo not drawn)	-58.6
Cc1ccc(N/C(N)=N/c2nc(C)cc(N3CCCCC3)n2)c(C)c1	-79
CCn1c(/N=C/c2ccc(OC)cc2O)nc2ccccc21	14
COc1ccccc1OCC(O)Cn1c(=N)n(CCN2CCCCC2)c2ccccc21.Cl (stereo not drawn)	-27.9
CCOC(=O)N/N=C/c1cccnc1	5
COc1cc(C(=O)O)c2c(c1C)OC(=O)c1c(C)cc(O)c(C=O)c1O2	22.5
COc1ccc(CCN2CCCC(CN(C)C(=O)c3ccoc3C)C2)cc1 (stereo not drawn)	18.4
Cc1ccc(S(=O)(=O)NC2CCC(C(=O)O)CC2)cc1 (stereo not drawn)	9.17
CCOc1ccc(N2CC(C(=O)N3CCc4ccccc43)CC2=O)cc1 (stereo not drawn)	-8.82
Cc1occc1C(=O)N/N=C/c1ccc(N(C)C)cc1	15.7
O=[N+]([O-])c1ccc(C(O)CN2CCOCC2)cc1 (stereo not drawn)	18.6
CCOC(=O)c1oc2cc(OCC(N)=O)ccc2c(=O)c1-c1ccc(OC)c(OC)c1	15.2
